Consider 3 molecules from PubChem BioAssay.

A short description of experiment [1]: signal quenchers or enhancers, Cy5 substrate/SSB – biochemical, NIH Clinical Collection, E. coli SSB, artefact control for HCV NS3 helicase inhibitor project (AID 743268). To be noted: Cy5-oligo bound E. coli SSB, fluorescence interference.
Experiment [2] relates to Hepatitis C virus NS3 helicase. Nature of the experiment: blockers of NS3h binding to DNA – biochemical, fluorescence polarization, NIH Clinical Collection, primary screen (AID 743270). To be noted: NS3 helicase binding to Cy5-dT15 DNA, stronger effect = higher value, concentration not given here.
The target in experiment [3] is Single-stranded DNA-binding protein (Escherichia coli (strain K12)) (UniProt P0AGE0). Description: SSB-ssDNA binding inhibitors – biochemical, fluorescence polarization, NIH Clinical Collection, counter-screen for HCV NS3 helicase inhibitor project (AID 743271; in the data active means inhibition above about 28%). To be noted: E. coli SSB-DNA binding, stronger effect = higher value, concentration not given here.
A short description of experiment [4]: compounds distorting NS3 helicase fluorescence signal – biochemical, NIH Clinical Collection, artefact control for HCV NS3 helicase inhibitor project (AID 743272).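 Further: HCV NS3 helicase with a Cy5 labelled single stranded DNA probe.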 Conditions: fluorescence interference counterscreen, HCV NS3 helicase assay; stronger effect = lower value.
A short description of experiment [5]: Wnt pathway potentiators raising nuclear beta-catenin – imaging, WNT3A-conditioned medium, mouse C2C12, NPC library, primary screen (AID 1117326; in the data active means nuclear beta-catenin stimulation mostly above about 4.2%, no sharp cut-off; inactive means mostly below about 10%). Conditions: stronger effect = higher value.
Experiment [6] can be described thus: stimulators of insulin release from INS-1E, primary screen, cell-based, 5 mM glucose, NPC library (AID 1117329;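 active means compound raises insulin release from rat beta cells at 5 mM glucose, no numeric limit stated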). Conditions: rat INS-1E insulin secretion, at 10 µM, stronger effect = higher value.
Experiment [7] can be described thus: growth inhibition of GSK3B-pretreated HCT116 cells – cell-based, CellTiter-Glo, 0.2 to 20 µM (AID 1117336;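 active means compounds lowering colon cancer cell viability after pretreatment blocking the GSK3B kinase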). Conditions: HCT116 viability after GSK3B inhibitor, at 20 µM, stronger effect = higher value.
A short description of experiment [8]: inhibition of endothelial tube formation, primary screen, imaging, VEGF stimulated, CD31 staining, tube area, NPC library (AID 1117340;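 active means compound that reduces growth-factor-driven endothelial tube area in a mixed cell culture, no cutoff stated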). To be noted: VEGF-stimulated ADSC/ECFC co-culture, at 10 µM, stronger effect = higher value.
A short description of experiment [9]: GLP1 release stimulators, primary, NCI-H716, NPC library (AID 1117341;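 active means compound raises GLP1 secretion from the human gut endocrine cells, with no numeric limit stated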). To be noted: NCI-H716 cells, at 10 µM, stronger effect = higher value.
Experiment [10] is described as follows: HCT116 colon cancer cell growth inhibition, primary screen, CellTiter-Glo luminescence, NPC library (AID 1117342;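 active means compounds that lower survival of HCT116 colon cancer cells in the luminescence readout, no numeric limit stated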). To be noted: at 20 µM (top of the series).
Experiment [11] in a line: reduced SW480 viability measured with CellTiter-Glo, NPC library, primary (AID 1117343;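 active means compounds that lower viability of the colon cancer cells in the luminescence readout, with no numeric limit stated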). Conditions: CellTiter-Glo luminescence; at 20 µM (top of the series).
A short description of experiment [12]: NPC library primary testing for decreased DLD-1 cell viability via CellTiter-Glo (AID 1117346;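 active means compounds that lower survival of DLD-1 colon cancer cells in the luminescence readout, no cutoff given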). To be noted: DLD-1 viability, CellTiter-Glo luminescence; at 20 µM (top of the series).
Experiment [13] addresses 6-phosphogluconate dehydrogenase, decarboxylating (Homo sapiens) (UniProt P52209). Nature of the experiment: inhibition of human phosphogluconate dehydrogenase – biochemical, recombinant enzyme, NADPH absorbance, primary screen (AID 1159550;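 active means at least 20% inhibition of 6-phosphogluconate dehydrogenase activity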). Conditions: recombinant 6PGD, NADPH absorbance 341 nm; at 10 µM; stronger effect = higher value.
A short description of experiment [14]: viability loss with induced miR-34 in A549 – imaging, A549 dox-inducible miR-34, nuclei and caspase counts, primary screen (AID 1347080;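 active means compounds whose cell count with miR-34 switched on is under 0.7 times the count with it off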). Conditions: A549 miR-34 inducible, Hoechst nuclei count, 48 h.
Experiment [15] is described as follows: MELAS cybrid and Rieske KO viability enhancers – cell-based, MELAS cybrids, Rieske KO mouse fibroblasts, CellTiter-Glo, primary screen (AID 1508586;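 active means mean z-score across replicates of 1.96 or higher in either the MELAS or the Rieske mutant cell line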;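 further: z relative to plate mean and SD of compound and empty wells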). Conditions: low glucose.
The target of experiment [16] is NAD(+) hydrolase SARM1 (Homo sapiens) (UniProt Q6SZW1). Description: blocking NAD cleavage by SARM1 SAM-TIR – cell lysate, NAD-Glo luminescence (AID 1508614;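 active means compound whose remaining NAD level is above about 45 nM, limit read from the data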). To be noted: SAM-TIR HEK293T lysate NADase, at 1 µM, stronger effect = higher value.
Chain of NAD(+) hydrolase SARM1 (Homo sapiens) (Q6SZW1 whole entry, looked up, the tested form may be a part): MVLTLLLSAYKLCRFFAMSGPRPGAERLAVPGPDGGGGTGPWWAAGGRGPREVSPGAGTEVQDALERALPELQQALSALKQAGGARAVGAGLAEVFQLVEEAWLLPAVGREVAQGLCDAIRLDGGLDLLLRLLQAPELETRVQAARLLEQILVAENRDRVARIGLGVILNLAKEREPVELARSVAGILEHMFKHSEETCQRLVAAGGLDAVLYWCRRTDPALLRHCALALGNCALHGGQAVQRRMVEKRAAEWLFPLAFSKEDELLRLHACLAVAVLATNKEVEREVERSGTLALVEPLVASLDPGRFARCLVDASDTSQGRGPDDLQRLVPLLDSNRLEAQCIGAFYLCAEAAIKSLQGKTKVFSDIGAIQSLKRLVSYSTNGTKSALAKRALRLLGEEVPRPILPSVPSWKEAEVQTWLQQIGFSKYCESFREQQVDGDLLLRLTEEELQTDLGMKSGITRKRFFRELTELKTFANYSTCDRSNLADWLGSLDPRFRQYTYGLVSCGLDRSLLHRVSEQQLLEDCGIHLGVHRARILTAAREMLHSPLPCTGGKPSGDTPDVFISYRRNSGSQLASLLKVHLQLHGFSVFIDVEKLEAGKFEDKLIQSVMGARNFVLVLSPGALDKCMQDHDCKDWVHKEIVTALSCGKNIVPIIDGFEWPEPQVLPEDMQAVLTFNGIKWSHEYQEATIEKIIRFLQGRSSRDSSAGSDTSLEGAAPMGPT
The target of experiment [17] is Mitogen-activated protein kinase 7 (Homo sapiens) (UniProt Q13164). Nature of the experiment: Gal4-ERK5 driven luciferase induction – cell-based, HTS, primary screen (AID 1508626;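 active means luciferase signal above three times the same-plate solvent-only control wells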;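 further: luciferase driven by Gal4-ERK5 fusion binding five Gal4 sites before minimal TATA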). To be noted: HeLa Gal4-ERK5 transactivation, 18 h, at 5 µM, stronger effect = higher value.
Chain of Mitogen-activated protein kinase 7 (Homo sapiens) (Q13164 whole entry, looked up, the tested form may be a part): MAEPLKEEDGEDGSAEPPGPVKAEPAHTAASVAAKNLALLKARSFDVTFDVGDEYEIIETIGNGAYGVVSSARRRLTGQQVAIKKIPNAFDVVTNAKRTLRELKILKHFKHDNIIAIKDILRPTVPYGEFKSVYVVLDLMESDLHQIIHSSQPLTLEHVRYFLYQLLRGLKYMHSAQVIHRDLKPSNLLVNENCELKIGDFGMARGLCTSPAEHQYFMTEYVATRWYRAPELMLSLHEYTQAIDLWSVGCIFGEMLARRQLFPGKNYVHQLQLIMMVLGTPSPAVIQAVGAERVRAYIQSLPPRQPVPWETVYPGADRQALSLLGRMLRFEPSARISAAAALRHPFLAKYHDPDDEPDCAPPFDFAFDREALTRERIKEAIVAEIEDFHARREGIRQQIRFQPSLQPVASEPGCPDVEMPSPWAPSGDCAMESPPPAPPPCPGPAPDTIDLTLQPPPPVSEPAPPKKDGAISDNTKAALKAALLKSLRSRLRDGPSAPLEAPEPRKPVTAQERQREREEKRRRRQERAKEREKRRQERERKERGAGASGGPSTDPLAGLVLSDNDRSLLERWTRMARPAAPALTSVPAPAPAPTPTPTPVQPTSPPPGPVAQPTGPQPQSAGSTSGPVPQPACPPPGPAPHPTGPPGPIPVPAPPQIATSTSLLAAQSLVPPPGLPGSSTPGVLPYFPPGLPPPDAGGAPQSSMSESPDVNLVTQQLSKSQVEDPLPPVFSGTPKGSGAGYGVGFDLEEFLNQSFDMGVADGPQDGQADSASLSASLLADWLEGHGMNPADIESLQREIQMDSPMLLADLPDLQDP
Experiment [18] relates to F380Y. Description: BK channel mutant inhibitors and activators – cell-based, U2OS BacMam, thallium flux, beta subunits, selectivity assay, profiling panel (AID 1259406;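 active means thallium flux through the channel raised or lowered by more than 3 SD from vehicle-only wells, actives on both sides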;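 further: initial slope of Thallos dye fluorescence rise after thallium is added; log ratio against the mean of 0.3% DMSO vehicle wells on the same plate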). Conditions: U2OS BacMam BK variants, at 30 µM.
The nature of experiment [19]: P. berghei load reduction in hepatocytes – cell-based, HepG2, luciferase luminescence, HepG2 viability, primary screen (AID 624349; in the data active means parasite load remaining mostly below about 12%, no sharp cut-off; inactive means mostly above about 10%;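 further: 100% = mean of DMSO negative control wells on the same plate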). Conditions: P. berghei liver stage in HepG2, luciferase luminescence, concentration not given here; parasite load remaining: stronger effect = lower value; viability: measured here: HepG2 viability without parasites.
The nature of experiment [20]: EMT-state selective cytotoxicity in co-culture – imaging, PC-3E GFP, TEM4-18 mCherry, primary screen (AID 1345086;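 active means compounds killing one labelled cell type while sparing the other, by normalised counts and ratio limits, not self-fluorescent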;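 further: cells exposed to compound for 72 h before imaging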;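 on red/green cell ratio (normalised): normalised mesenchymal count divided by normalised epithelial count so high means epithelial killing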). Conditions: PC-3E GFP / TEM4-18 mCherry co-culture, imaging cell counts, at 1 µM.
Where [21] appears, read: stronger effect = lower value, cell number ratio, induced over uninduced.
Setting [22] is: measured here: relative caspase fold change +Dox/-Dox.
Where [23] appears, read: measured here: total cells with miR-34 induction, stronger effect = lower value.
Where [24] appears, read: measured here: total cells without miR-34 induction.
Setting [25] is: MELAS cybrid survival, CellTiter-Glo 48 h, stronger effect = higher value.
The mark [26] stands for this setting: Rieske KO mouse fibroblast survival, CellTiter-Glo 72 h.

Where “and” joins values, the source holds several entries; their conditions need not be identical. Equal values may be shown once. Some structures have more than one record in an assay (separate samples or runs), and their calls can disagree. Calls of active or inactive are those of the source. Unless noted, how the calls were made is not given here.

Chain of 6-phosphogluconate dehydrogenase, decarboxylating (Homo sapiens) (P52209 whole entry, looked up): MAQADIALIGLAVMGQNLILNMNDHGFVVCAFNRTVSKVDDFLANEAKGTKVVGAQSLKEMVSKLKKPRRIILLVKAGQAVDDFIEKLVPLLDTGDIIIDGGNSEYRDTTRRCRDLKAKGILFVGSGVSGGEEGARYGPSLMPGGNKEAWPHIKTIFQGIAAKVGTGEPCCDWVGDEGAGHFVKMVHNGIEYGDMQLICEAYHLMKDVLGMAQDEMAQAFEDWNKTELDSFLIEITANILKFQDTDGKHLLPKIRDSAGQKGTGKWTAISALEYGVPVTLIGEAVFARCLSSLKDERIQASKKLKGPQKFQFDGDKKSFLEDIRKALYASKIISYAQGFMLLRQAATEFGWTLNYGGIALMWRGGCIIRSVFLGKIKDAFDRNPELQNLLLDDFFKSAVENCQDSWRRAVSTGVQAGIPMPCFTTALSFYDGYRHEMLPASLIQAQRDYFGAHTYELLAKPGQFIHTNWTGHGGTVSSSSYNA

As to `Cc1cccc(CN2CCN(C(c3ccccc3)c3ccc(Cl)cc3)CC2)c1` (stereo not given), the values for the fluorescence ratio in experiment [1] and in experiment [4] were 0.1 (active) and 0.96 (inactive), respectively. In addition, the inhibition in [2] is -3.18% (inactive); in [3], 7.91% (inactive); in experiment [13] it was -14.5% (inactive). Moreover, the nuclear beta-catenin stimulation in experiment [5] (at 10 µM) is 5.6% (inactive); in [5] (stimulation, at 2 µM), -0.6%. Further, in experiment [6], the insulin secretion stimulation is -1.7% (inactive). Besides, the viability decrease in experiment [7] is 77.3% (active). In addition, the tube area decrease in experiment [8] is 33.4% (inactive). The GLP1 secretion stimulation in [9] was -2.1% (inactive). Besides, the inhibition of viability in [10] is 83.5% (active). Further, the values for the viability decrease (inhibition) in experiment [11] and in experiment [12] were 116% (active) and 87.8% (active), respectively. For the same molecule, the fold change in experiment [14] (setting [21]) is 0.91 (inactive) and 0.869 (inactive) and 0.905 (inactive); in [14] (setting [22]), 2.01 and 1.32 and 1.69. Moreover, the cell count is 8220 and 9250 and 10600 in experiment [14] (setting [23]); 9040 and 10700 and 11700 in experiment [14] (setting [24]). In addition, the z-score in [15] (setting [25]) was -0.845 (inactive); in [15] (setting [26]), -0.151. In experiment [16], the remaining NAD was 10 nM (inactive). The luciferase signal in experiment [17] is 96 AU (inactive). Further, the log fold change Tl+ flux in [18] was 0.0137 (inactive).

For `CC(C)(C)NC[C@H](O)COc1nsnc1N1CCOCC1`, the parasite load remaining in experiment [19] was 64.7% (inactive) and 81.2% (inactive) and 46% (inactive). Further, in experiment [19], the viability was 97.8% and 98% and 104%. In addition, the fluorescence ratio in experiment [1] was 0.99 (inactive); in [4], 0.98 (inactive). Also, the inhibition in [2] was 0.45% (inactive); in experiment [3], 2.57% (inactive); in experiment [13], -2.5% (inactive). Moreover, the nuclear beta-catenin stimulation is 2.1% (inactive) in [5] (at 10 µM) and 0.4% in experiment [5] (stimulation, at 2 µM). Besides, the insulin secretion stimulation in experiment [6] was 3.2% (inactive). In addition, the viability decrease in [7] is 6.4% (inactive). Further, the tube area decrease in experiment [8] was -8.3% (inactive). Moreover, the GLP1 secretion stimulation in [9] was 1.7% (inactive). Also, in experiment [10], the inhibition of viability is -6.3% (inactive). Besides, the viability decrease (inhibition) in experiment [11] was -4.9% (inactive); in experiment [12], -2.7% (inactive). Moreover, the z-score in experiment [15] (setting [25]) is 0.744 (inactive) and 0.988 (inactive); in experiment [15] (setting [26]), 0.265 and 0.0861. Also, the remaining NAD in experiment [16] is 10 nM (inactive). For the same molecule, in experiment [17], the luciferase signal was 32 AU (inactive). Moreover, in experiment [18], the log fold change Tl+ flux was 0.0205 (inactive).

Turning to `CN(C)c1ccc(O)c2c1C[C@H]1C[C@H]3[C@H](N(C)C)C(=O)C(C(N)=O)=C(O)[C@@]3(O)C(=O)C1=C2O`, the figures for the fluorescence ratio in experiment [1] and in experiment [4] were 0.97 (inactive) and 0.89 (inactive), respectively. Besides, the inhibition is -8.64% (inactive) in experiment [2], 0.29% (inactive) in experiment [3] and -17.9% (inactive) in experiment [13]. The nuclear beta-catenin stimulation is 3.7% (inactive) in experiment [5] (at 10 µM) and 6.6% in experiment [5] (stimulation, at 2 µM). In addition, in experiment [6], the insulin secretion stimulation is 1.5% (inactive). Besides, the viability decrease in experiment [7] is -31.1% (inactive). For the same molecule, the tube area decrease in [8] is 6.7% (inactive). In experiment [9], the GLP1 secretion stimulation is -1.4% (inactive). Besides, the inhibition of viability in experiment [10] is 17.9% (inactive). For the same molecule, the results for the viability decrease (inhibition) in experiment [11] and in experiment [12] were 65.6% (active) and 74.4% (active), respectively. Also, the red/green cell ratio (normalised) in experiment [20] (actives lie on both sides, counts scaled to control wells, 1 = unselective) was 1.2 (inactive). Besides, the normalised cell number in experiment [20] (measured here: epithelial PC-3E GFP cell survival) was determined as 0.99; in experiment [20] (measured here: mesenchymal TEM4-18 mCherry cell survival), 1.19. The fold change in experiment [14] (setting [21]) is 1.15 (inactive) and 0.819 (inactive) and 0.689 (active); in [14] (setting [22]), 0.974 and 2.86 and 1.89. The cell count is 2650 and 5110 and 3260 in [14] (setting [23]); 2300 and 6240 and 4740 in experiment [14] (setting [24]). For the same molecule, the z-score in [15] (setting [25]) is -2.76 (inactive) and 0.283 (inactive); in experiment [15] (setting [26]), -3.81 and -1.93. Further, in [16], the remaining NAD was 10 nM (inactive). In addition, the luciferase signal in experiment [17] is 52 AU (inactive). In addition, the log fold change Tl+ flux in experiment [18] is -0.0263 (inactive).
